HIF-2a block: blocks HIF-2a reporter activity | 786-0 RCC cells HIF-2a reporter, luciferase luminescence, overnight | inhibition, % at 18.8 µM | actives 0.72% (n = 360,000) | AID 624352;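 active means inhibition of the luminescence signal of 40% or more relative to plate controls, in a single-dose primary screen at 18.75 µM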
TWEAK Fn14 block: blocks TWEAK-Fn14 interaction in a reporter cell assay; TWEAK-stimulated Fn14 reporter cells, luciferase luminescence, 8 h; inhibition, % at 10 µM; actives 2% (n = 360,000); in the data active means inhibition above about 50%
hiPSC survival: enhancers of human iPSC single-cell survival | hiPSC single-cell survival, ATPlite luminescence; 100% = ROCK inhibitor wells, 0% = DMSO | survival enhancement, % at 20 µM | actives 0.044% (n = 360,000) | AID 602274; in the data active means survival enhancement above about 18%;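 further: cells exposed to compounds for 16 hours before the ATP read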
KKLEB cytotox: CF airway cell cytotoxicity counter-screen; KKLEB CF airway cells viability, ATPlite luminescence, overnight; stronger effect = lower value; cells stimulated with P. aeruginosa culture filtrate; activity change (cytotoxicity), % at 5 µM; actives 0.36% (n = 360,000);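 active means corrected activity change at or below -50% at 5 µM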
LGR2 antag: blocks bursicon-induced cAMP signaling via Drosophila LGR2; inhibition, % at 9.99 µM; actives 0.35% (n = 380,000); HEK293 LGR2, CRE-luciferase, bursicon-stimulated, 4 h; AID 720647;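 active means drop in luminescence signal, shown as inhibition above about 50% in the replicate tests, limit read from the data, passing the limit was not always enough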;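 further: agonist challenge used bursicon conditioned medium at about half maximal strength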
CF NFkB inh: inhibitors of cystic fibrosis induced NF-kB; KKLEB NF-kB-GFP reporter, PAF-induced, GFP fluorescence overnight; inhibition, % at 5 µM; actives 0.86% (n = 360,000); AID 588850;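 active means at least 50% inhibition at 5 µM, scaled per plate between neutral and stimulator controls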;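 further: PAF is a Pseudomonas aeruginosa culture filtrate used as stimulus; plate controls were PAF-stimulated DMSO wells for no effect and unstimulated DMSO wells for full effect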
An asterisk follows results filed as active; ? = inconclusive; . = not tested or not shown. Compounds with a hit are over-represented: about 2.3% of the library has one in this group of screens.

SMILES	HIF-2a block	TWEAK Fn14 block	hiPSC survival	KKLEB cytotox	LGR2 antag	CF NFkB inh
N#Cc1c2ccc(O)cc2n2ccccc12	18.2	55.7*	-1.5	9.6	22.7	71.2*
O=C(COc1ccc(Cl)cc1)Nc1nc(-c2ccncc2)cs1	0.0	5.4	2.1	-28.8	7.1	6.0
C[C@H]1CN([C@@H](C)CO)C(=O)CCCn2cc(nn2)CO[C@H]1CN(C)C(=O)Nc1ccc(N2CCN(C)CC2)cc1	.	.	.	.	-7.3	.
COc1ccc(NC(=O)c2oc3ccc(S(=O)(=O)N4CCC5(CC4)OCCO5)cc3c2C)cc1	0.9	52.9*	-0.8	-18.7	7.3	-11.4
C[C@@H]1CCCCO[C@@H](CN(C)Cc2ccc3c(c2)OCO3)[C@H](C)CN([C@H](C)CO)C(=O)c2cc(NS(=O)(=O)c3ccc(Cl)cc3)ccc2O1	.	.	.	.	-6.7	.
c1c2c(cc3sc(N4CCCCC4)nc13)OCO2	-51.5	72.7*	-3.6	-0.4	.	-8.2
Cc1cc(C)cc(NC(=O)C2CCN(S(=O)(=O)c3ccc4c(c3)NC(=O)C(C)S4)CC2)c1 (configuration not stated)	9.6	-2.2	0.1	0.1	11.7	16.1
O=C(NC1CC1)c1sc2cc(Cl)ccc2c1Cl	-221.8	-10.5	-0.1	6.7	-33.4	-29.9
Cc1ccc(NC2=Nc3ccccc3CC2)cc1	-28.9	71.8*	-2.3	-5.0	.	-2.8
Cc1nc(N)nc(N)c1-c1ccc(Cl)c(Cl)c1	21.7	12.1	2.0	-9.7	17.2	10.5
CCN=C1NN=C(c2cc(C)n(Cc3ccco3)c2C)CS1	67.5*	47.8	0.8	3.6	.	-9.7
COc1ccc2c3c(n(C)c2c1)[C@@H](CO)N(C(=O)CN(C)C)CC31CN(C(=O)C2CCC2)C1	.	.	.	.	5.5	.
COc1cccc(CNC(=O)C[C@@H]2C=C[C@H](NC(=O)C3CC3)[C@@H](CO)O2)c1	.	.	.	.	2.7	.
CCOC(=O)c1c(C)nc2c(C)cccn12	9.4	83.7*	-0.5	0.6	.	0.3
CC(C)=CCc1c(O)c(CC=C(C)C)c2c(c1O)C(=O)CC(c1ccc(O)cc1)O2 (configuration not stated)	-34.0	8.7	-0.8	-8.4	-6.5	26.8
C[C@@H]1CN([C@@H](C)CO)C(=O)c2cc(NC(=O)Cc3ccccc3)ccc2O[C@@H](C)CCCCO[C@H]1CN(C)S(=O)(=O)c1ccccc1	.	.	.	.	0.4	.
C=CCc1cccc2cc(C(=O)Nc3ccc(CC(=O)O)cc3)c(=O)oc12	64.5*	25.2	-0.1	-6.1	6.4	5.6
CCOc1ccc2nc(NC(=O)c3ccoc3C)sc2c1	-68.7	63.2*	-3.8	-3.1	.	-1.1
C[C@@H]1CN([C@H](C)CO)C(=O)Cc2cc(NS(=O)(=O)c3ccc(Cl)cc3)ccc2O[C@@H]1CN(C)S(=O)(=O)c1cccs1	.	.	.	.	-3.2	.
CC(=O)c1cccc(NC(=O)Nc2ccc3c(c2)N(C)C(=O)CS3)c1	-54.9	82.5*	0.9	-14.8	5.2	61.3*
CCOC(=O)c1c(C)[nH]c(C(=O)CSc2ccccc2)c1C	-150.9	67.2*	-4.6	-10.0	.	-2.0
O=C1N/C(=C/c2ccc(N3CCOCC3)o2)C(=O)N1c1ccccc1	18.6	53.4*	-1.2	9.1	-5.4	-20.4
O=C(c1cccnc1)N1C[C@H]2[C@@H](c3ccccc31)[C@H](CO)N2C(=O)Nc1ccccc1Cl	.	.	.	.	4.3	.
COc1ccc(NC(=O)N(C)C[C@@H]2Oc3ccc(NS(=O)(=O)c4ccc(F)cc4)cc3C(=O)N([C@@H](C)CO)C[C@H]2C)cc1	.	.	.	.	-32.9	.
O=C(CCN1C(=O)/C(=C\c2ccccc2F)SC1=S)N1CCCCC1	8.1	15.5	0.7	0.5	9.0	95.7*
SMILES	HIF-2a block	TWEAK Fn14 block	hiPSC survival	KKLEB cytotox	LGR2 antag	CF NFkB inh
Cc1cccc(C(=O)O/N=C(\N)c2ccccn2)c1	32.0	101.9*	-0.6	-20.3	100.2*	-15.5
O=C(NC(=S)Nc1cccc(Cl)c1N1CCCCC1)c1ccc2c(c1)OCCO2	-8.5	71.0*	-2.4	-6.6	-15.0	27.8
Cc1cc(C(=O)N/N=C/c2cccc(OC(=O)c3cccc(Br)c3)c2)n[nH]1	-4.9	-37.2	0.1	5.9	-0.8	-7.5
Cc1cc(C)nc(SCCC(=O)Nc2ccccc2C)n1	-2.2	106.3*	-0.3	-11.3	.	-0.4
CCNC(=O)C[C@@H]1CC[C@@H]2[C@H](COc3ccc(NC(=O)Cc4cccs4)cc3C(=O)N2C)O1	.	.	.	.	4.1	.
COC(=O)c1[nH]c2ccccc2c1NC(=O)CN1CCN(C(=O)c2ccco2)CC1	6.3	87.0*	2.0	0.4	.	9.0
N/C(=N\OC(=O)c1ccc2c(c1)OCO2)c1cccc([N+](=O)[O-])c1	-194.0	-5.1	-0.9	3.0	-31.2	13.6
CNC[C@H]1Oc2c(NS(=O)(=O)c3cn(C)cn3)cccc2C(=O)N([C@H](C)CO)C[C@H]1C	.	.	.	.	15.8	.
COc1ccc(/C=C2/SC(=S)N(CCCC(=O)N3CCN(C)CC3)C2=O)cc1	69.3*	13.8	-0.3	2.9	15.9	4.2
COc1cc2c(cc1OC)CN(c1ccc(C(F)(F)F)cn1)CC2	-203.6	50.9*	-0.4	-3.6	9.2	-13.1
CC1CCN(C(=O)c2ccc(NC3=C(Cl)C(=O)N(Cc4ccccc4)C3=O)cc2)CC1	-2.2	9.0	-0.1	-3.9	15.7	12.2
CCn1c(NC(=O)Nc2ccccc2OC)nc2ccccc21	-10.5	62.3*	1.2	2.0	.	-3.7
COc1ccc(NC(=O)Nc2ccc3c(c2)C(=O)N([C@H](C)CO)C[C@H](C)[C@H](CN(C)S(=O)(=O)c2cccs2)OCCCC[C@H](C)O3)cc1	.	.	.	.	6.1	.
CCOc1ccc(/C=C2\SC(=S)N(CCC(=O)O)C2=O)cc1	90.5*	86.4*	-0.4	0.2	-37.2	7.8
COc1ccc(NC(=O)c2cc3ccccn3n2)cc1	-93.7	62.5*	-4.2	-2.6	27.1	-29.1
COc1ccc(-c2ccc3n(c2=O)C[C@@H]2[C@@H](CO)[C@H](C(=O)Nc4ccccc4)N(C)[C@H]32)cc1	.	.	.	.	-5.9	.
COc1ccc(OC)c(N/C=C/C(=O)c2ccccc2)c1	63.0*	100.7*	-0.9	-88.4*	95.6*	-17.3
S=c1[nH]nc(-c2ccncc2)n1/N=C/c1cn(-c2ccccc2)nc1-c1ccc(Cl)cc1	-9.0	-19.9	0.1	-9.5	.	-22.8
Cc1ccc(-c2cc(-c3ccccc3)no2)c(O)c1	-68.1	75.8*	-2.6	-34.6	?	-6.3
CCN(CC)S(=O)(=O)c1ccc(C(=O)Nc2cccc(C)c2)cc1	-87.8	-7.0	0.0	-2.8	.	5.3
COc1ccc(N2CCN(C(=O)c3ccc4c(=O)n(CCc5ccc(OC)c(OC)c5)c(=O)[nH]c4c3)CC2)cc1	17.2	58.5*	1.2	2.4	3.3	-0.3

Compound activity as filed in PubChem BioAssay.
